High-throughput results: PubChem, National Center for Advancing Translational Sciences (NCATS)
Tb PYK inh: T. brucei pyruvate kinase inhibition | Q57TT1 | TbPYK enzyme, Kinase-Glo Plus ATP luminescence, 45 min | Potency, µM (titrated, usually from 76.8 µM), for the others: at the highest dose activity, negative = inhibition, usual class: inhibitors | 0.12% of 410,000 active | AID 624173; further: nearly all actives have a fitted effect of over 50% in size
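Screened from lowest to highest concentration, compounds were pinned into TbPYK/substrate mixtures, and ADP (130 uM final) was added. Plates sat at room temperature for 45 min prior to Kinase-Glo Plus detection by luminescence.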
Giardia FBPA inh: inhibitors of Giardia lamblia fructose-1,6-bisphosphate aldolase; A8B2U2; purified Giardia FBPA; Potency, µM (titrated, usually from 59.6 µM), for the others: top-dose activity, negative = inhibition, usual class: inhibitors; 0.71% of 290,000 active; AID 2451; further: nearly all actives have a fitted effect of over 55% in size
Target sequence (A8B2U2 whole entry, looked up): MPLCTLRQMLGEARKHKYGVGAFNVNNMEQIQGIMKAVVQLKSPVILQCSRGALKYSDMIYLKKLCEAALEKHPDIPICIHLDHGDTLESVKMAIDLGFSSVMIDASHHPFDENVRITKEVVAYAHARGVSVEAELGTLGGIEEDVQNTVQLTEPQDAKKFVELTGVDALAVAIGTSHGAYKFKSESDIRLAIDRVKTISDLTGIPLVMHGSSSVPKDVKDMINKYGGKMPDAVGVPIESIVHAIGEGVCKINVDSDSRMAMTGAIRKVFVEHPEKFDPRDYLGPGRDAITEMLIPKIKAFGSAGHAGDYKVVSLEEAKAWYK
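40 nM FBPA preincubated 10 min at RT with compound (up to 57.5 uM final), then substrate plus GAPDH/TPI/NAD/arsenate coupling and diaphorase/resazurin added. Fluorescence read after 20 min at RT, 525/598 nm.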
RE007 growth inh: less growth of the S. pombe RE007 Vpr strain | S. pombe RE007 Vpr strain, BacTiter-Glo ATP luminescence, 24 h | Potency, µM (titrated, usually from 92.2 µM), for inactives: at the highest dose activity change, negative = less growth, most hits filed as inhibitors | 0.21% of 360,000 active | AID 651644; active means well fitted falling curve with a large enough effect; inconclusive means small, poorly fitted or top-dose-only effect; inactive means no such curve, though single readings can be large or run the other way; further: nearly all actives have a fitted effect of over 50% in size
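Fission yeast RE007 carrying one integrated HIV-1 vpr copy, seeded at OD 0.01 in PMG+AL medium with 23 nL pinned compound. Grown 24 h at 30 degrees; viability read by BacTiter-Glo luminescence after 5 min.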
LmPK inh: blocks Leishmania mexicana pyruvate kinase activity. Q27686. purified LmPK, Kinase-Glo ATP luminescence, 1 h. Potency, µM (doses to about 57.5 µM), for the others: at the highest dose activity change, negative = inhibition, actives largely listed as inhibitors. 0.37% of 290,000 active. AID 1721
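ATP generated from ADP (0.1 mM) and PEP (0.5 mM) by 0.1 nM LmPK over 1 h at room temperature (pH 7.2 imidazole buffer) was detected by coupled luciferase luminescence. Values were normalized to uninhibited and no-enzyme wells.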
Starred values were filed as active, the others as inactive; ? = inconclusive; · = not tested or not shown. Compounds with a hit are over-represented: about 0.95% of the library has one in this group of screens. Unless noted, the call rests on the fitted dose curve; in most records, active means well fitted curve in the direction sought with a large enough effect; inconclusive means small, poorly fitted or top-dose-only effect, or another doubt; inactive means no such curve, though single readings can be large; an effect the other way counts as inactive or inconclusive. On the % scale 0 is the no-effect control and ±100 the full control effect; potency means the concentration at half of the fitted maximal effect.

SMILES | Tb PYK inh | Giardia FBPA inh | RE007 growth inh | LmPK inh
Cc1ccc(-n2c(COc3cccc(C)c3)n[nH]c2=S)cc1 | 15.8µM* | -9.6% | 1.2% | ?
Cc1ccc(C(=O)NCc2ccc3c(c2)OCO3)o1 | -2.2% | -4.0% | 6.9% | -2.2%
S=c1[nH]nc(Cc2ccccc2)n1-c1cccc2ccccc12 | 3.55µM* | 1.7% | 13.0% | 10µM*
Cc1ccc(-c2nnc(Nc3ccccc3)o2)cc1 | -14.0% | -0.1% | ? | 14.1µM*
c1ccc2c(CN3CCCCC3)c[nH]c2c1 | 3.2% | 1.6% | -12.5% | 0.1%
CCc1c(C)c(C#N)c2[nH]c3ccccc3n2c1=S | 14.1µM* | ? | -10.4% | ?
N#Cc1c(-c2ccccc2)cc(-c2ccc3c(c2)OCO3)[nH]c1=O | 0.4% | · | 23.1% | ·
COC(=O)c1ccc(N=Nc2ccccc2)cc1 | -2.6% | 1.2% | 0.3% | -1.2%
CC(=O)O[C@H](C)OC(=O)[C@@H](C)c1ccc(-c2ccccc2)c(F)c1 | -7.0% | · | · | ·
O=C1CCC(=O)N1CO | 2.5% | · | · | ·
Cc1ccc(-n2c(=O)c3oc4ccccc4c3n(Cc3ccccc3)c2=O)cc1C | 0.5% | · | · | ·
CC(=O)N1CCN(C2=Nc3cccc4cccc2c34)CC1 | 13.0% | 3.97µM* | -4.8% | 4.0%
CCN(CC)c1ccc(/C=C2\C(=O)c3ccc(C(=O)O)cc3C2=O)cc1 | 25.1µM* | -6.0% | -19.9% | -21.0%
O=C(N/N=C/c1ccccc1)c1n[nH]c2c1CCCC2 | 1.9% | 1.3% | 14.5% | -9.3%
O=C(O)c1cc(-c2ccccc2)n(-c2ccc(F)cc2)n1 | 3.1% | -7.6% | -5.8% | 7.3%
CCC1=C[C@@H]2CN(C1)Cc1c([nH]c3ccccc13)[C@@](C(=O)OC)(c1cc3c(cc1OC)N(C)[C@@H]1[C@@](O)(C(=O)OC)[C@H](OC(C)=O)[C@]4(CC)C=CCN5CC[C@]31[C@@H]54)C2 | -13.4% | · | · | ·
CN1CCc2c(sc3c2c(=O)n(-c2ccccc2)c2nnc(SCc4ccc(F)cc4)n32)C1 | -0.3% | · | 0.9% | ·
CC(=O)Nc1ccc(/C=C2\Sc3ccccc3C2=O)cc1 | -4.5% | 2.0% | 5.8% | -0.7%
O=[N+]([O-])c1ccccc1-c1ccc(C(=S)N2CCCCC2)o1 | -5.7% | ? | -18.1% | -4.0%
O=C(/C=C/c1ccccc1)c1ccc(O)cc1 | · | -0.8% | · | ·
CC1(C)C[C@H]2C3=CCC4[C@@]5(C)CC[C@H](O)[C@](C)(CO)C5CC[C@@]4(C)[C@]3(C)C[C@H]3O[C@@H]1[C@H](O)[C@]32CO (stereo partly specified) | 1.3% | · | -10.7% | ·
O=C(O)c1ccc(S(=O)(=O)/N=C2\C=C(Nc3ccccc3F)C(=O)c3ccccc32)cc1 | 0.4% | ? | ? | -12.9%
CC(=O)c1cccc(NC(=O)c2ccc(-c3ccccc3[N+](=O)[O-])o2)c1 | -6.5% | 9.98µM* | -4.1% | -1.6%
CO/N=C(/C(=O)N[C@@H]1C(=O)N2C(C(=O)O)=C(CSc3nc(C)c(CC(=O)O)s3)CS[C@H]12)c1csc(N)n1 | 0.9% | · | · | ·
Cc1cc2nc3c(=O)[nH]c(=O)[nH]c3nc2c([N+](=O)[O-])c1N | -7.4% | 5µM* | -15.5% | 2.8%
SMILES | Tb PYK inh | Giardia FBPA inh | RE007 growth inh | LmPK inh
COc1ccc(CN2CCN(Cc3c[nH]c4ccccc34)CC2)c(OC)c1 | -4.7% | · | -13.6% | ·
O=C(C=Cc1ccccn1)c1ccccc1 | 4.4% | · | 25.1µM* | ·
Cc1cc(C)c(-c2csc(NC(=O)C3=COCCO3)n2)cc1C | 0.1% | · | 12.6µM* | ·
COc1ccc(C(=O)Oc2cccc3cccnc23)cc1[N+](=O)[O-] | -0.2% | -26.9% | 63.1µM* | 6.4%
CC(C)n1c(=O)nc(-c2ccccc2)c2cc3c(cc21)OCO3 | -3.2% | · | 2.0% | ·
CN1/C(=C\C=C\C2=[N+](C)c3ccc4ccccc4c3C2(C)C)C(C)(C)c2ccccc21 | · | · | · | 14.1µM*
COc1ccccc1CCNC(=O)c1ccc(NC(=O)CC2SC(N3CCCCC3)=NC2=O)cc1 (stereo unspecified) | 0.0% | · | -3.0% | ·
c1ccc(-c2nc(N3CCOCC3)s[n+]2-c2ccccc2)cc1 | 2.51µM* | 8.6% | · | -18.7%
CCCOC(=O)c1ccc(NC(=O)C2C3C=CC(O3)C2C(=O)O)cc1 (stereo unspecified) | -14.3% | 8.9% | 12.6µM* | 1.4%
CC(=O)c1c(O)cccc1O | · | -6.1% | · | ·
CC1(C)CC(=O)C2=C(C1)OC1=C(C(=O)CC(C)(C)C1)C2c1ccc(O)cc1O | 39.8µM* | -11.0% | ? | 4.4%
CCc1sc(C(=O)N2CCc3ccccc32)cc1C | -10.0% | -6.5% | -25.0% | 25.1µM*
